In ChEMBL document CHEMBL3988442, “University of Dundee, Small-Polar-MMV Screening Library” (2021):
For some assays here: Results with a measured potency or affinity are listed apart.

Legend:
Set-up in all cases: scale not given: direction of the effect not stated beside the values
[1] = target: Protein translocase subunit SecA (Escherichia coli (strain K12)) (UniProt P10408); experiment: Assay to Identify E. coli SecA ATPase Inhibitors; format: functional; conditions: 30 µM
[2] = target: T1, Ubiquitin-activating enzyme e1, putative (Leishmania donovani (strain BPK282A1)) (UniProt E9BSI1); experiment: Leishmania donovani Ubiquitin Activating Enzyme (LdE1); format: functional; conditions: 30 µM
T1 sequence (whole entry): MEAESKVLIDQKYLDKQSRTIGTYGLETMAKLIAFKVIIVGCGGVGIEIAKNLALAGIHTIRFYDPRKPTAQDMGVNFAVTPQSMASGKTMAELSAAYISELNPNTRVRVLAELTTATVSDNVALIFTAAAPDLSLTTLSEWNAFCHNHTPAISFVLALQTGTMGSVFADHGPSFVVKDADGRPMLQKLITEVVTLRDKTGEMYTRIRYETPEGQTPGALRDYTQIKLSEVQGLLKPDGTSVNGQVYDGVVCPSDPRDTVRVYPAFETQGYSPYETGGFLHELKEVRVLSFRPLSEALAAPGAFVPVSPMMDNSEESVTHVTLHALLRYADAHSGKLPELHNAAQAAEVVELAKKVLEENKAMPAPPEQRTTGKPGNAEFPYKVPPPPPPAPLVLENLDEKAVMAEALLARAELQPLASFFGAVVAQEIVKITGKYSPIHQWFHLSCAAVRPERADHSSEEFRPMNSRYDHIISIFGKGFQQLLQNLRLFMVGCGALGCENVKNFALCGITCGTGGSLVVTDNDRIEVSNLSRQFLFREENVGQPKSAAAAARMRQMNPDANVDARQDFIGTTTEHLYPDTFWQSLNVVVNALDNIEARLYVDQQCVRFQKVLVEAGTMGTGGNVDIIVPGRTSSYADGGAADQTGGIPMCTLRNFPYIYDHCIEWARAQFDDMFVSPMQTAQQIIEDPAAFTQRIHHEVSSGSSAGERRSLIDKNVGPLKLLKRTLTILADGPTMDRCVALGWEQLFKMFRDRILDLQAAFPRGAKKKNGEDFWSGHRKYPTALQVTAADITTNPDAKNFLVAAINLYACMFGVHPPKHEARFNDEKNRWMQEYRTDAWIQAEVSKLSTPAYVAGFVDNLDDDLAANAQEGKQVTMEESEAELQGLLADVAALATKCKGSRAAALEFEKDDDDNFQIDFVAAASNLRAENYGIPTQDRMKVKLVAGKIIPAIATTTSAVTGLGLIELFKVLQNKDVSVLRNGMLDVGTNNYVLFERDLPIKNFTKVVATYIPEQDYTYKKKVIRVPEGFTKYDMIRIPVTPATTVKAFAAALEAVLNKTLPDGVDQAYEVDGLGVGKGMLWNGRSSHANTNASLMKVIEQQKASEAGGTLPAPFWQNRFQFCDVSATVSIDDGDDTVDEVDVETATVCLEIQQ

[3] = target: AMP-activated protein kinase, AMPK (Homo sapiens) (UniProt P54646+O43741+P54619+Q9UGJ0+Q9Y478+Q13131+Q9UGI9); experiment: AMP-dependent Kinase enzyme assay. An in vitro enzyme assay that detects ADP turnover that is directly proportional to AMPK activity. This uses naive AMPK that is activated during the assay with MK-8722; format: functional; conditions: 30 µM
[4] = target: Sialic acid-binding Ig-like lectin 9 (Homo sapiens) (UniProt Q9Y336); experiment: Hs-Siglec9 ALPHAscreen SOP 20170721; conditions: 10 µM
Chain of Sialic acid-binding Ig-like lectin 9 (Homo sapiens) (Q9Y336 whole entry): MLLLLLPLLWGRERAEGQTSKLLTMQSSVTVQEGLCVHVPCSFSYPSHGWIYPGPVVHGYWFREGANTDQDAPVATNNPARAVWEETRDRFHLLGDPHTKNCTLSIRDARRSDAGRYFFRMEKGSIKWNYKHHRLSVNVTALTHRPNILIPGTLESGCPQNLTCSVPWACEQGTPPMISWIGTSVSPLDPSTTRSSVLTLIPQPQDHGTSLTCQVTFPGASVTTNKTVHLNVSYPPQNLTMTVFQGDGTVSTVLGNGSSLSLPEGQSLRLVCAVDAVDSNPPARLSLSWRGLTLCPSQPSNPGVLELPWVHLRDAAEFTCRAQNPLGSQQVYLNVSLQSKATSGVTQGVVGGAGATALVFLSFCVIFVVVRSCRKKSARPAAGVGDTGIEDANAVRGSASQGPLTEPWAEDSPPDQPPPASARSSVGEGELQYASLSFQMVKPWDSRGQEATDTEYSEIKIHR

Trypanosoma cruzi = experiment: Trypanosoma cruzi phosphomannomutase and mannose-1-phosphate guanylyltransferase assay; format: functional; conditions: 10 µM
[5] = target: T2, Arginase-2, mitochondrial (Homo sapiens) (UniProt P78540); experiment: in vitro enzyme assay to detect the production of urea directly proportional to the activity of Arginase II; format: functional; conditions: 33.3 µM; note: in the data most compounds retested in dose-response had high values
T2 sequence (whole entry): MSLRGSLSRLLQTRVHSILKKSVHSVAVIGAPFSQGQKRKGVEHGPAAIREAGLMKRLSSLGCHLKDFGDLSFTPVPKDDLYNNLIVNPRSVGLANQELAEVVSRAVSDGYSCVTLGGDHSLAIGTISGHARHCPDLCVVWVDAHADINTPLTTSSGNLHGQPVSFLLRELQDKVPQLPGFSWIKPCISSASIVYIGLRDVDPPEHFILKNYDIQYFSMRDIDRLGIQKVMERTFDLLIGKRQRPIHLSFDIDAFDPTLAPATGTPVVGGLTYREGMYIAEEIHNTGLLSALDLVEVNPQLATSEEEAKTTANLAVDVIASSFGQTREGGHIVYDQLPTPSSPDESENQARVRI

[6] = target: T3, Proteasome subunit beta (Trypanosoma cruzi) (UniProt O96673); experiment: Trypanosoma cruzi proteasome chymotrypsin-like activity (TcProtChymo) assay.; note: in the data most compounds retested in dose-response had high values; format: functional; conditions: 9.37 µM
T3 sequence (whole entry): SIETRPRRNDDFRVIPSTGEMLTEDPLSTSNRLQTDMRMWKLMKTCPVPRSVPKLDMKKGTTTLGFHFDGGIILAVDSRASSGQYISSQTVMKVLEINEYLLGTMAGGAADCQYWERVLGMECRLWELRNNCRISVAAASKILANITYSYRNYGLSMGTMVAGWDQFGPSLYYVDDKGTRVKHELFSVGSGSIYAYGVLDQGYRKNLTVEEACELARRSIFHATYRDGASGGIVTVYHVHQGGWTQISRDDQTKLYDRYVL

Homo sapiens = organism: Homo sapiens; experiment: To identify inhibition of the IFN signalling (Jak-Stat) pathway via expression of an eGFP reporter gene under the control of an IFN-stimulated response element (ISRE) containing MxA promoter.; format: functional; conditions: 30 µM
[7] = target: T4, Tyrosyl-tRNA synthetase, putative (Trypanosoma cruzi (strain CL Brener)) (UniProt Q4DSP6); experiment: Trypanosoma cruzi tyrosyl tRNA synthetase (TcYRS) _High Tyrosine SOP; format: functional; conditions: 30 µM; note: in the data most compounds retested in dose-response had high values
T4 sequence (whole entry): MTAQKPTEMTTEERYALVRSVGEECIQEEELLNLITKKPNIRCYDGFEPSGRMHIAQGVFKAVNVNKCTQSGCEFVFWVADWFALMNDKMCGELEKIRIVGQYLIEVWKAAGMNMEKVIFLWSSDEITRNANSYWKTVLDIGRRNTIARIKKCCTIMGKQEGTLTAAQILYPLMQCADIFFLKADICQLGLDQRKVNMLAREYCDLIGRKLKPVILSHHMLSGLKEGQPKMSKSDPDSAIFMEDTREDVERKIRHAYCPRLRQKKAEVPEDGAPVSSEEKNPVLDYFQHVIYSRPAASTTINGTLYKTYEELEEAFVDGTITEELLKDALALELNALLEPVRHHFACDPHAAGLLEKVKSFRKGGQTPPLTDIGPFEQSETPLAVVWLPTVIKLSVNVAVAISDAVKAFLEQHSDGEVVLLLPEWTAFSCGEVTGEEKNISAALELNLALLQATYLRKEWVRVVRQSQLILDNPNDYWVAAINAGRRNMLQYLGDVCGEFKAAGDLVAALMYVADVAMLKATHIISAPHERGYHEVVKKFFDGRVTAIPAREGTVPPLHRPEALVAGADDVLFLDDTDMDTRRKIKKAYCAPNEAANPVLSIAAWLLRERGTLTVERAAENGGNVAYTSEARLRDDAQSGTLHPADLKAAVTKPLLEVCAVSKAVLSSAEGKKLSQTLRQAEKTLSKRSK

[8] = target: T4, Tyrosyl-tRNA synthetase, putative (Trypanosoma cruzi (strain CL Brener)); experiment: Trypanosoma cruzi tyrosyl tRNA synthetase (TcYRS) SOP; format: functional; conditions: 30 µM
[9] = target: Chromo domain-containing protein 1 (Saccharomyces cerevisiae (strain ATCC 204508 / S288c) (Baker's yeast)) (UniProt P32657); experiment: ScCHD-1 Enzyme Inhibition Assay; format: functional; conditions: 30 µM; note: in the data most compounds retested in dose-response had high values
Chain of Chromo domain-containing protein 1 (Saccharomyces cerevisiae (strain ATCC 204508 / S288c) (Baker's yeast)) (P32657 whole entry, the tested form may be a part): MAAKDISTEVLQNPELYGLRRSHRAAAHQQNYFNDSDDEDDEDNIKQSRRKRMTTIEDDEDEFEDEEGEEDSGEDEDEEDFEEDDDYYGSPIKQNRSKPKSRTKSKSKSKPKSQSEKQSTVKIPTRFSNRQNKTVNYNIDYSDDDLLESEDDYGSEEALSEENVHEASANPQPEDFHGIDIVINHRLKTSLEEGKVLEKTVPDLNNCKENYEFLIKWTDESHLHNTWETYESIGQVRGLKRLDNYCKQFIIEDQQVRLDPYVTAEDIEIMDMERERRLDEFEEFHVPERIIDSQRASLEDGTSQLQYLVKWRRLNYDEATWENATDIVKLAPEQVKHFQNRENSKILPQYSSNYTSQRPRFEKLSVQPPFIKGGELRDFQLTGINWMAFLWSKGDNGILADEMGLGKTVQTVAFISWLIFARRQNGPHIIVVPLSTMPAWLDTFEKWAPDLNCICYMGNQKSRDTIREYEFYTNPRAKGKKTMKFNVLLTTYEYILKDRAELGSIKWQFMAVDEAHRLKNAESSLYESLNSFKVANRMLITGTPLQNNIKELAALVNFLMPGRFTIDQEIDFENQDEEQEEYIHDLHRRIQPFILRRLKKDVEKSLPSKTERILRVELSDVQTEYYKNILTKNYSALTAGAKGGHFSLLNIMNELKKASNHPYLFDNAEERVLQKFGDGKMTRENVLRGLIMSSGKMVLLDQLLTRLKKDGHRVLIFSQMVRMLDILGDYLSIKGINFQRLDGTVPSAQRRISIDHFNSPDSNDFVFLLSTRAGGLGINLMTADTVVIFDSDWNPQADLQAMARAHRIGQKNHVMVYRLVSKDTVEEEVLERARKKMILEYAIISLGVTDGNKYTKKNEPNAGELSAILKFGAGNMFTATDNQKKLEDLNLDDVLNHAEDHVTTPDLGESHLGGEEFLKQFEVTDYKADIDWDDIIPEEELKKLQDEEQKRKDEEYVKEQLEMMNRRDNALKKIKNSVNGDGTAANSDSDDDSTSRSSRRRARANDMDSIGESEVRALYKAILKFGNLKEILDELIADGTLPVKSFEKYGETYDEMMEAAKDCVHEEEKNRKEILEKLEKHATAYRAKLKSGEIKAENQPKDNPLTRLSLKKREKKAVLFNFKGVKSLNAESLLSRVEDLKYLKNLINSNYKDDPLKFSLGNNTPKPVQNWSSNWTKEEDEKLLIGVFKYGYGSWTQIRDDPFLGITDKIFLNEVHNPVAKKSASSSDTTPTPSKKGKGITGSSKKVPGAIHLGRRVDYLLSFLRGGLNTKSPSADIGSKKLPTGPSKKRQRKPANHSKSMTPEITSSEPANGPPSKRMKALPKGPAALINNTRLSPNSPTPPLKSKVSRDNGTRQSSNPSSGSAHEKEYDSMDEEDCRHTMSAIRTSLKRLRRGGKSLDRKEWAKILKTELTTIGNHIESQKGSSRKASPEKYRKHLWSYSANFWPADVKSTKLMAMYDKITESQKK

Chain of Protein translocase subunit SecA (Escherichia coli (strain K12)) (P10408 whole entry): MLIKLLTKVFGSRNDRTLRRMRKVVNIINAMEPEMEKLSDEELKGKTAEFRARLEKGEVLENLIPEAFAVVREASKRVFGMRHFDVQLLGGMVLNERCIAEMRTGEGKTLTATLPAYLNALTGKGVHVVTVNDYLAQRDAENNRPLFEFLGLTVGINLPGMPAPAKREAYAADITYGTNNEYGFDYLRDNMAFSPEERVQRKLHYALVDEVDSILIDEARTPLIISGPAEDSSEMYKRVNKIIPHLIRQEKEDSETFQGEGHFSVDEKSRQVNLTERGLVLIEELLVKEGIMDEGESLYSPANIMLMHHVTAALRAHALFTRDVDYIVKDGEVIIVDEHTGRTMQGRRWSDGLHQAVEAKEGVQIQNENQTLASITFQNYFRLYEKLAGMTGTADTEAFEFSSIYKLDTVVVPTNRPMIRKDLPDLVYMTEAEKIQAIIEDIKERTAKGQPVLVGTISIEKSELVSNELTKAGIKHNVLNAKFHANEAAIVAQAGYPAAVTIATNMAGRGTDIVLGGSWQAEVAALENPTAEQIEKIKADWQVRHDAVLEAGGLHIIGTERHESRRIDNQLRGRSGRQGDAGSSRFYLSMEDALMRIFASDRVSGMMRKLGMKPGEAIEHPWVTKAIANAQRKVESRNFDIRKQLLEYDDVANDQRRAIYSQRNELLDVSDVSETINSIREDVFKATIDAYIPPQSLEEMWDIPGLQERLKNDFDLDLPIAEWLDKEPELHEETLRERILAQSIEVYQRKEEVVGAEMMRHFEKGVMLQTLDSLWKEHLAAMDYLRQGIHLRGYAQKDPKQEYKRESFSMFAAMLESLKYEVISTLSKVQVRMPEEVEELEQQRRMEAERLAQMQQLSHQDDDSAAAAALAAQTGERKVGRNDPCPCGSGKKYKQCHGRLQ

SMILES | Percent Effect [1] [%] | Percent Effect [2] [%] | Percent Effect [3] [%] | Percent Effect [4] [%] | Percent Effect (Trypanosoma cruzi) [%] | Percent Effect [5] [%] | Percent Effect [6] [%] | Percent Effect (Homo sapiens) [%] | Percent Effect [7] [%] | Percent Effect [8] [%] | Percent Effect [9] [%]
Cc1cc(C)c(CNC(=O)NCC(O)COc2ccccc2)c(=O)[nH]1 (configuration not stated) | -9.63 | 7.89 | 4.9 | 1.32 | -0.84 | -0.719 | -1.1 | 12 | 1.48 | -1.24 | -2.07
Cc1ccc(N2CCN(C(=O)COc3nccc(C)n3)CC2)nn1 | -4.66 | 21.9 | -13.9 | 17.7 | 7.44 | 6.36 | 11.4 | 16 | 7.53 | 17.5 | -9.03
Cc1cc2ccccc2n1CCC(=O)NCc1ncc[nH]1 | -2.35 | 14.9 | 6.43 | -8.05 | -4.74 | -1.16 | 15.6 | 13.5 | 11.8 | 16.9 | -9.55
COc1cccc(C(=O)N2CCCC(c3cc(C)[nH]n3)C2)c1OC (configuration not stated) | -3.02 | 10.8 | -3.74 | -1.79 | 8.4 | -2.81 | 11.7 | 17.4 | 4.43 | 16.1 | -5.21
CCn1ncc2c1CCCC2NCC1=Cc2ccccc2OC1 (configuration not stated) | -4.51 | 3.8 | 4.34 | 0.918 | 1.95 | -7.1 | 10.1 | 13.4 | 4.17 | 7.59 | -2
Nc1nc(C2CCN(C(=O)c3cncs3)CC2)cs1 | -7.01 | 12.2 | 9.81 | 5.35 | 1.38 | 0.232 | 3.59 | -3.51 | 3.23 | 11.7 | -8.22
c1cnnc(NCC2CN(CCN3CCCCC3)CCO2)c1 (configuration not stated) | -2.02 | -7.79 | 5.05 | 6.18 | 9.74 | -3.56 | 1.01 | -18.9 | 0.971 | 7.32 | -2.7
CC(C)c1ccc(-c2nnn(CCNS(C)(=O)=O)n2)cc1 | -4.75 | 2.74 | 0.921 | 2.29 | 4.96 | -2 | 4.71 | -14 | -4.17 | 8.64 | -0.501
Cn1cc(CN2CCn3cc(CNC(=O)c4cccn4C)nc3C2)cn1 | -0.61 | 0 | 12.6 | 0.00498 | -0.394 | -0.699 | -4.32 | 3.52 | 4.25 | 6.41 | 5.91
CCCc1nc(C(=O)N2CCCn3nc(CCC(=O)O)cc3C2)cs1 | -7.52 | 5.41 | 2.34 | 4.25 | 1.54 | 2.38 | 11 | 3.31 | 3.7 | 9.76 | -5.37
O=C(O)[C@]12CCCN(Cc3ccncc3)[C@@H]1CCN(c1cnccn1)C2 | -3.31 | 2.67 | -1.2 | -3.96 | -6.91 | -0.521 | 21.6 | 22 | -0.546 | 1.24 | -6.37
CC(O)CN1CCC(CNCc2cccc(C(N)=O)c2)CC1 (configuration not stated) | -1.81 | 18.9 | -22.5 | 11 | 3.11 | -6.01 | 6.67 | 10.6 | 8.37 | 16.1 | -10
Cc1cnn(C2CN(Cc3ccc4c(c3)OCCO4)C2)c1 | -0.648 | -2.67 | -8.78 | 1.34 | -2.04 | -1.56 | 19.9 | 8.06 | 8.2 | 16.1 | -8.99
COc1ccccc1C(O)CNC(=O)NCc1cccnc1OC (configuration not stated) | -5.38 | 12.7 | 3.02 | -9.15 | -7.84 | -0.38 | 6.63 | 30.3 | 1.48 | 13.9 | -5.07
COc1ccc(OCCc2sc(C3(O)CCCNCC3)nc2C)cc1 (configuration not stated) | -5.55 | 6.76 | 2.86 | 1.72 | 0.198 | -6.73 | 13.6 | 21 | -3.23 | 9.09 | -24.4
COCCN1CCc2cc(C(=O)N(C)C)c(NCC3CC3)nc2CC1 | -8.99 | 2.7 | 1.27 | -1.99 | -5.38 | -1.24 | 8.5 | -19.8 | 2.15 | 11.1 | -0.0365
Cc1ccc(-c2nc(CN3CCc4nn(C)c(=O)cc4C3)co2)cc1 | -3.32 | 35.1 | -173 | 1.71 | -2.74 | 1.2 | 17.1 | 11.3 | 3.45 | 13.6 | -6.66
Cc1cnn(CC(C)NCc2csc(-c3cnn(C)c3)n2)c1 (configuration not stated) | -0.0815 | 19 | -6.28 | -4.12 | -4.41 | 0.645 | 20.6 | 14 | 7.29 | -10.1 | -26.4
CN(Cc1ccsc1)C(=O)Nc1ccc(S(=O)(=O)N(C)C)cc1 | -1.98 | 17.7 | -2.37 | -9.54 | -1.79 | -0.38 | -0.0819 | -7.23 | 6.4 | 21.5 | -6.52
CCc1nc(C2CCCN(C(=O)c3ccc4c(c3)nnn4C)C2)no1 (configuration not stated) | -9.33 | 18.2 | -4.8 | -5.84 | 5.19 | -4.42 | 14.3 | 5.49 | -10.5 | 21.2 | -20.9
O=C(O)c1cc(NS(=O)(=O)c2cccc(Cl)c2F)ccc1Cl | -7.65 | 2.6 | 4.08 | 1.53 | -5.8 | -2.13 | 5.57 | 23.4 | -11.7 | -12.2 | -3.44
Fc1ccccc1-c1noc2c1CN(CC1CC1)CC2 | -0.719 | 13.7 | 1.26 | 4.91 | 5.68 | 1.36 | 17 | 11.6 | 7.53 | 20 | -0.386
